# Source: PubChem BioAssay (several laboratories)
# Only some compounds are listed: those with a hit (about 1.8% of all), similar ones and a draw of the others.
# Myeloid diff 2: myeloid differentiation induction | calls only at 10 µM | ER-HoxA9 myeloid progenitors, lysozyme-GFP differentiation, flow cytometry | actives 1% (n = 360,000);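 active = normalized GFP-positive differentiation at or above the plate's own cutoff, the solvent-only control mean plus 3 SD; inconclusive = no clear call, values can overlap the other calls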;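 note: cells exposed to compound for four days before flow analysis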
# GC-A act: GC-A (human) enzyme activation; actives 0.14% (n = 370,000); activation, % at 10 µM; AID 1671463; HEK293 GC-A cells, cGMP TR-FRET, EC30 ANP; 0% at EC30 ANP, 100% saturating ANP; in the data active = activation above about 40%
# GC-B act: GC-B (human) receptor activation; P20594; actives 0.11% (n = 370,000); HEK293-GC-B cells, CNP EC30, cGMP TR-FRET; 0% at EC30 CNP, 100% saturating CNP; activation, % at 10 µM;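 active = activation at 10 µM reaching about 35% in either raw or pattern-adjusted values, limit read from the data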
# Exocytosis inh: lytic granule exocytosis inhibition; actives 0.66% (n = 360,000); TALL-104 LAMP-1 surface exposure, flow cytometry; cells stimulated with thapsigargin and PMA; inhibition, % at 10 µM; AID 651702;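 active = inhibition above about 55%, limit read from the data; inconclusive = no clear call, values can overlap the other calls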
# Granule exo CP1: lytic granule exocytosis inhibition; TALL-104 cells, LAMP-1 externalization, flow cytometry; stimulated with PMA plus thapsigargin; inhibition, % at 10 µM; actives 11% (n = 1,500); shares compounds with Exocytosis inh; in the data active = inhibition above about 60%;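 note: 0% = stimulated vehicle wells and 100% = unstimulated wells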
# Starred values were filed as active, the others as inactive; i = inactive; u = inconclusive; x = no result given; + = active, no number.
SMILES,Myeloid diff 2,GC-A act,GC-B act,Exocytosis inh,Granule exo CP1
CCOC(=O)c1csc(NC(=O)C2CCCN(S(=O)(=O)c3cc(OC)ccc3OC)C2)n1 (stereo not given),x,3,5,x,x
O=C(CCCc1ccccc1)Nc1ccnn1C1CCN(Cc2ccccc2)CC1,u,-5,-6,64*,-5
COCCNc1nc2c(c(=O)n(C)c(=O)n2C)n1CCCc1ccccc1,i,2,3,-10,x
COc1ccc(CN2C[C@]3(C=C4CCCCC4n4c(=O)n(-c5ccccc5)c(=O)n43)N(C(=O)OCc3ccccc3)C2=NC(=O)c2ccccc2)c(OC)c1 (stereo not given in full),x,-2,2,x,x
COCCNC(=O)C1CCCN(Cc2ccc(C(C)C)cc2)CC1 (stereo not given),i,1,3,68*,-4
CCOC(=O)C1=C[C@@H](C(C)(C)C)N(S(=O)(=O)c2ccc(C)cc2)[C@H]1c1ccc(OC)cc1,i,-6,2,-8,x
CN1C/C(=C/c2ccncc2)C(=O)/C(=C/c2ccncc2)C1,i,3,4,-6,x
CC[C@@H]1C(=O)[C@H](Cc2ccccc2)[C@H]2CCCC(=O)N3CC[C@@H]1[C@@H]23,i,8,6,63*,-14
CCc1ccc(-c2cc(C)no2)cc1S(=O)(=O)N1CCOc2ccccc21,i,-1,0,89*,-2
CCn1c2ccccc2c2cc(NC(=O)CSc3nnc(-c4ccccc4)o3)ccc21,+,3,-8,87*,-7
CCOC(=O)C1(CCOc2ccccc2)CCN(Cc2cccc(F)c2)CC1,i,7,0,64*,-12
Brc1ccc(CSc2nnc(SCc3ccccc3)s2)cc1,x,4,6,x,x
COc1ccc(-c2oc3ncnc(NCCCN4CCOCC4)c3c2-c2ccc(OC)cc2)cc1,i,19,23,63*,30
Clc1ccc(CN2CCc3c([nH]c4ccccc34)C2)cc1Cl,i,-2,-3,58*,-4
COc1ccc2[nH]c3c(C)c4ccncc4c(C)c3c2c1,u,6,-7,70*,18
CCOC(=O)c1cc(-c2cccc([N+](=O)[O-])c2)on1,i,39,22,66*,-9
COC(=O)C1=C(C)N(Cc2ccco2)C(=O)N[C@@H]1c1ccc(Br)cc1,i,1,-5,56*,-4
COC(=O)c1cc(NC(=O)CN(c2ccccc2OC)S(=O)(=O)c2ccccc2)ccc1Cl,i,-1,-6,68*,-9
COc1ccc(N2C(=O)CC(Sc3nnnn3-c3ccc(F)cc3)C2=O)cc1 (stereo not given),i,12,4,25,x
CCN(CC(=O)NCc1ccc(Cl)cc1)C(=O)CCOc1ccccc1C,i,-3,-1,80*,-13
O=C1CSc2ccc(C(=O)N3CCCC(C(=O)N4CCN(c5ccc(F)cc5)CC4)C3)cc2N1 (stereo not given),x,1,-3,x,x
CCOC(=O)CC[C@H]1CC[C@]2(CCCN(Cc3ccccc3)C2)O1,x,-5,-9,x,x
COC(=O)[C@H](CC(C)C)N1Cc2nnn(Cc3ccccc3)c2-c2cc(F)ccc2S1(=O)=O,x,0,4,x,x
Cc1ccc(S(=O)(=O)Nc2ccc(O)c(Sc3ncn[nH]3)c2)cc1,i,1,3,-4,x
COCCNC(=O)C1(C)CCCN(Cc2ccc(Cl)nc2)C1 (stereo not given),i,x,x,-9,x
SMILES,Myeloid diff 2,GC-A act,GC-B act,Exocytosis inh,Granule exo CP1
O=S(=O)(c1ccccc1)c1nnn2c1nc(NC1CCN(Cc3ccccc3)CC1)c1cc(Cl)ccc12,u,-4,-4,64*,69*
O=C1c2ccccc2C(=O)N1Nc1ccccc1,i,2,-2,1,x
Nc1c(C(=O)NCc2ccc(F)cc2)c2nc3ccccc3nc2n1CCCN1CCOCC1,i,-2,-5,62*,90*
Cc1cc(Nc2cccc(Cl)c2)c2ccccc2n1,i,-2,-2,78*,-8
O=C(c1cc(Cl)cc(Cl)c1)N1CCC(Oc2cccnc2)CC1,x,0,2,x,x
COc1cc(NC(=O)c2ccccc2OCc2ccccc2)cc(OC)c1OC,i,19,27,84*,-7
CCC(C)[C@H](NC(=O)Nc1ccccc1F)C(=O)OC (stereo not given in full),i,1,-2,83*,-13
COc1cc(CN2CCN(C(c3ccccc3)c3ccccc3)CC2)cc(OC)c1OC,i,-13,-3,64*,-11
CC(C)c1ccc(NC(=S)N2CCN(S(=O)(=O)c3ccccc3)CC2)cc1,i,5,3,65*,-3
CCCCCc1c(-c2ccccc2OC)ncn1CCc1ccccc1OC,u,-19,-17,68*,39
Cc1ccccc1CN1CCCCC(NC(=O)C2CCC2)C1=O (stereo not given),x,0,1,x,x
CC(Nc1nc(-c2cccnc2)nc2ccccc12)c1ccc(F)cc1 (stereo not given),i,-5,12,65*,-3
NS(=O)(=O)c1ccc(NC(=S)NCc2ccccc2)cc1,i,4,2,1,x
Cc1ccc(S(=O)(=O)N2CCN(C(=O)C(O)c3ccccc3)CC2)cc1 (stereo not given),i,1,2,-1,x
CC(=O)NCC1(c2ccccc2)CCN(CCCC(=O)c2ccc(F)cc2)CC1,i,-6,-2,3,x
CCc1ccc2nc(N(CCCN(C)C)C(=O)c3ccc(S(=O)(=O)N4CCc5ccccc5C4)cc3)sc2c1,x,-2,0,77*,87*
COc1ccc2nc3cc(Cl)ccc3c(Nc3ccc(O)c(CN4CCN(C)CC4)c3)c2c1,x,9,-1,66*,75*
O=C(NC1CCCCC1)C1c2ccccc2OCC(=O)N1Cc1ccccc1 (stereo not given),i,-10,-11,-6,x
CCOC(=O)[C@]12CCCC=C1N(Cc1ccco1)C(=O)[C@H](CC(=O)N1CCSCC1)C2,i,-1,2,1,x
COC(=O)c1c(C)[nH]c(C(=O)CN2CCOCC2)c1C,i,-1,1,2,x
CCOc1ccc(N(CC(=O)NCc2ccc(Cl)cc2)S(=O)(=O)c2ccccc2)cc1,i,-10,-8,77*,-5
CCC(=O)Nc1nonc1-c1nc2ccccc2n1CCC(C)C,i,7,13,63*,-6
COC(=O)c1cn(C(=O)c2ccc(OC)cc2)c2ccccc12,i,-5,1,70*,-13
CS(=O)(=O)N(Cc1ccc(C(=O)Nc2ccccc2Sc2ccccc2)cc1)c1ccccc1,i,-3,-9,85*,-2
O=C1C(=O)N(C/C=C/c2ccccc2)c2ccccc21,u,-17,-8,62*,-2
CCCCc1c(-c2cccc(Br)c2)ncn1CCc1ccccc1OC,i,-16,-12,21,x
